# High-throughput results: PubChem BioAssay, several laboratories
# AddAB inh: growth inhibition of E. coli expressing H. pylori AddAB, primary screen, AddAB inhibitor project, absorbance; inhibition, % at 11.9 µM; 330,000 compounds, 0.29% hits; in the data active means inhibition above about 12%;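 further: 0% = vehicle wells of infected cells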
# E coli growth-1: E. coli V3065 growth inhibition, primary screen, counter-screen for AddAB inhibitor project, absorbance, OD600. 18 h. AID 449728, 2010. inhibition, % at 11.9 µM. 330,000 compounds, 0.27% hits;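 active means inhibition above the campaign's mean inhibition across all tested compounds plus 3 SD, cut at about 9.9% in these data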;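 further: uninfected addAB+ strain grown without phage in ampicillin broth; 0% = DMSO wells and 100% = ciprofloxacin 0.95 µg/ml wells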
# Calb FLC: C. albicans growth inhibition with fluconazole, primary screen, CaCi-2 strain, Alamar Blue fluorescence; C. albicans CaCi-2 (fluconazole-resistant clinical isolate) + fluconazole, 48 h; 300,000 compounds, 0.57% hits; growth inhibition, % (no concentration beside the values);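 active means growth inhibition above about 58% in most replicates, limit read from the data, passing the limit was not always enough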;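 further: all wells also contain fluconazole at 8 µg/ml as a sub-toxic cotreatment; 0% = median of DMSO wells and 100% = median of geldanamycin control wells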
# Tat transport: E. coli Tat export inhibitors, primary screen, MC4100, TorA-mCherry reporter, fluorescence, single point; inhibition, % at 10 µM; 340,000 compounds, 0.036% hits; AID 488895, 2010;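 active means mean replicate inhibition at least 50% and at least half of replicates individually reaching 50%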;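 further: exported cargo escapes ClpAP degradation while cytoplasmic cargo is degraded and loses fluorescence; 0% = median of neutral control wells and 100% = median of NaSCN control wells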
# E coli growth-2: E. coli growth inhibition, primary screen, OD600. Escherichia coli growth, 23 h; hits give low values. OD600 absorbance (concentration not given with the values). 330,000 compounds, 0.21% hits. AID 1053175, 2014;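 active means OD600 absorbance below the run mean of sample wells minus 3.6 SD, in any replicate, cut at about 0.56 in these data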
# phage Ecoli inh: growth loss of phage-infected E. coli, primary screen, RecBCD inhibitor project, absorbance, with phage, HTS. AID 651602, 2012. inhibition, % at 11.9 µM. 360,000 compounds, 0.26% hits; in the data active means inhibition above about 11%
# * marks the source's active call; other numbers are inactive results; nt = no result given. This is a sample that favours compounds with a hit; in the whole collection about 0.9% have one here.
SMILES,AddAB inh,E coli growth-1,Calb FLC,Tat transport,E coli growth-2,phage Ecoli inh
Oc1ccc(N2CCN(C(=S)NCCc3ccccc3)CC2)cc1,3,0,106*,12,0.73,2
COC(=O)[C@]1(C)NC(c2ccc(SC3CCCCC3)cc2)C2C(=O)N(C)C(=O)C21 (stereo partly drawn),nt,nt,nt,nt,0.64,nt
Cc1ccc2nc(Cl)c3nnnn3c2c1,1,-3,97*,-1,nt,nt
C#CCOc1c(Cl)cc(C=NO)cc1OC,nt,nt,nt,nt,0.71,nt
Cc1cccc(NC(=S)NNC(=O)c2csc(C(C)C)c2)c1,1,-3,92*,-3,0.7,2
O=C(N/N=C/c1cc(Br)ccc1O)c1ccccc1Cl,-4,-5,89*,1,nt,-1
CC(C)CNC(=S)NC(=O)c1csc([N+](=O)[O-])c1,4,-1,-1,-15,0.57,1
COc1cc2ccccc2cc1C(=O)NNC(=O)c1ccccc1O,6,2,95*,3,nt,2
Oc1c(CN2CCN(c3ccccn3)CC2)cc(Cl)c2cccnc12,2,1,8,3,0.53*,nt
Cc1noc(C)c1S(=O)(=O)N(C)CC1Oc2ccc(NC(=O)CCC(F)(F)F)cc2C(=O)N(C(C)CO)CC1C (stereo not drawn),nt,nt,nt,nt,0.7,nt
CCC1CCCC1=NNC(=O)c1ccoc1C (stereo not drawn),nt,nt,nt,nt,0.73,nt
Brc1ccc(/C=C/C=NNc2nc3ccccc3s2)cc1,nt,nt,nt,nt,0.72,nt
Cc1cc(N2CCN(Cc3nc(-c4ccc(Cl)cc4)oc3C)CC2)cc(C)n1,-3,1,8,-9,0.66,0
Cc1nc(N)nc(N)c1-c1ccc(Cl)c(Cl)c1,nt,nt,nt,-4,nt,-1
O=C(Nc1ccncc1)Nc1ccc(Cl)cc1,-1,1,3,9,0.52*,7
CC(C)CCOC(=O)C[N+](C)(C)CCOC1CC2CCC1(C)C2(C)C (stereo not drawn),-3,-2,103*,-5,0.59,4
S=c1[nH]nc(-c2ccncc2)n1N=Cc1cn(-c2ccccc2)nc1-c1ccccc1,nt,nt,nt,nt,0.68,nt
O=S(=O)(Nc1cccc2cccnc12)c1ccc(S(=O)(=O)N2CCCC2)cc1,-3,-6,96*,-7,0.69,-1
CC(=O)NC(CC(=O)N(C)Cc1cccc(Cl)c1Cl)c1ccccc1 (stereo not drawn),1,3,-16,-8,0.54*,2
CCc1ccccc1NC(=O)NNC(=O)c1ccc2ccccc2c1O,1,4,23,7,0.71,5
CC(=O)Oc1c(I)cc(I)cc1C(=O)Nc1ccc(Cl)cc1,11,12*,8,-10,nt,8
O=C(CSc1nc(-c2ccco2)cc(C(F)(F)F)n1)NCCc1ccccc1,-4,-1,98*,7,0.72,3
O=C(Nc1nc2ccc(S(=O)(=O)N3CCCCC3)cc2s1)c1cccnc1,3,-1,35,1,0.76,2
O=C(O)c1cccc(NN=Cc2ccc(OC(F)(F)F)cc2)c1,nt,nt,nt,nt,0.67,nt
COc1ccc(CC(=O)NN=Cc2ccc(-c3ccc(F)cc3)o2)cc1OC,nt,nt,nt,nt,0.65,nt
SMILES,AddAB inh,E coli growth-1,Calb FLC,Tat transport,E coli growth-2,phage Ecoli inh
O=C(COC(=O)c1ccccc1NC(=O)c1ccccc1)c1cccc([N+](=O)[O-])c1,4,3,10,-6,0.73,5
COc1ccc(C=NNC(=O)c2cccnc2)cc1CN1CCc2cc(OC)c(OC)cc2C1C (stereo not drawn),nt,nt,nt,nt,0.7,nt
CC(CC(=O)c1ccccc1)=NNC(=O)CC#N,nt,nt,nt,nt,0.64,nt
O=C(c1cc(-c2ccccc2)n[nH]1)N1CCc2c([nH]c3ccccc23)C1c1ccccn1 (stereo not drawn),1,-3,98*,3,0.7,4
O=C(CC(=O)NN=Cc1ccccc1[N+](=O)[O-])NCCc1ccccc1,nt,nt,nt,nt,0.68,nt
CC1CC2C3CCC4=CC(=O)C=C[C@]4(C)[C@@]3(Cl)C(O)C[C@]2(C)[C@@]1(OC(=O)c1ccco1)C(=O)CCl (stereo partly drawn),nt,nt,nt,nt,0.69,nt
O=C(NN=Cc1ccco1)c1ccc(Br)o1,nt,nt,nt,nt,0.71,nt
CCOC(=O)c1ccc(S(=O)(=O)NCCN(CC)CC)cc1,0,1,-4,-7,0.44*,3
Cc1nn(-c2ccccc2)c(C)c1C(=O)OC/C(O)=C(\C#N)c1nc2ccccc2[nH]1,-5,-4,82*,0,nt,-1
CC(C)=CCc1c2c(c(O)c3c(=O)c4c(oc13)-c1cc(O)c(O)cc1OC4C=C(C)C)C=CC(C)(C)O2 (stereo not drawn),4,-2,89*,nt,0.8,nt
COc1cc(C=NOCC(=O)Nc2ccc(OC(F)F)cc2)ccc1OCc1ccccc1,nt,nt,nt,nt,0.69,nt
COc1ccc(-c2nnc(NC(=O)c3ccc(S(=O)(=O)N4CCCc5ccccc54)cc3)o2)cc1,-1,-3,101*,-3,0.77,nt
CCOC(=O)C(=NC1CCCCC1)NNc1cccc(C(F)(F)F)c1,5,0,57*,9,0.74,4
CCCn1c2c(c(=N)c3c1CCC3)CCC2,3,2,-4,-5,0.64,4
Cc1cc(C)c(NC(=O)CCCN2CCN(C)CC2)c(C)c1,4,0,1,5,0.69,-1
Cc1cc(Sc2ncnc(N)c2[N+](=O)[O-])ncn1,3,2,101*,-12,0.65,nt
COc1ccc(O)c(/C=N/NC(=O)c2cccc(N3CCCC3=O)c2)c1,1,-3,-7,-1,nt,2
CCC(C)Sc1ccc(C2N[C@@](Cc3ccccc3)(C(=O)OC)C3C(=O)N(CC)C(=O)C23)cc1OC (stereo partly drawn),nt,nt,nt,nt,0.68,nt
Fc1ccccc1CNCC1CCCO1 (stereo not drawn),nt,nt,10,4,0.65,0
Cc1ccc(Nc2nc(Cl)nc(NC(C)(C)C)n2)cc1,1,-1,94*,3,0.66,-1
NC(N)=NN=Cc1ccccc1Cl,nt,nt,nt,nt,0.7,nt
N=C(N)c1ccc(/C=C/c2ccc(C(=N)N)cc2O)cc1,6,4,95*,76*,0.66,7
Cc1ccc([N+](=O)[O-])c(C(=O)NN=Cc2cccnc2)c1,nt,nt,nt,nt,0.67,nt
Fc1ccc2[nH]c3c(NCc4ccccc4)ncnc3c2c1,5,7,0,-2,0.45*,9
Cc1ccc(O)c(C(=O)CC(=O)c2cccc(F)c2)c1,-2,-5,-11,-24,0.62,0
O=C(Nc1ccc(OC(F)(F)F)cc1)Nc1cccc([N+](=O)[O-])c1,9,9,-14,-23,0.39*,10
CN(C)c1ccc(NC(=O)C2C3C=CC(C3)C2C(=O)O)cc1 (stereo not drawn),nt,nt,92*,-1,0.67,1
CCCn1c(SC(C(=O)Nc2cc(C)ccc2OC)c2ccccc2)nc2ccccc2c1=O (stereo not drawn),4,-3,-12,5,0.71,1
Cn1c(SCC(=O)N2CCc3ccccc3C2)nnc1-c1ccncc1,3,1,57*,-7,0.67,0
